According to PubChem BioAssay AID1159580 (chemical genetic matrix, 2015):
Among all 5,500 compounds or so, about 2,000 (36%) were called active. Inconclusive results (about 18%) are left out. This is one part of the list. A number with no mark means an inactive call. Rule as the data show it: active = normalized growth mostly below about 0.91 (no sharp cut-off); inconclusive = no clear call, values can overlap the other calls; inactive = mostly above about 0.92.

Assay: chemical genetic growth profiling, strain panel (AID 1159580);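 also: tested at 20 µM; growth read once vehicle control cultures reached saturation at 30 °C; 1 = growth at the plate median or of vehicle wells; lower values mean less growth of the strain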
Settings: growth OD

SMILES: COc1ccc(CC(=O)c2ccc(O)cc2O)cc1
- normalized growth (S. cerevisiae deletion strains, locus YKL068W, active compounds read low): 0.98
- normalized growth (S. cerevisiae deletion strains, locus YKL085W, strain MDH1 (second series), active compounds read low): 0.992
- normalized growth (S. cerevisiae deletion strains, locus YKL085W, strain MDH1, active compounds read low): 0.992
- normalized growth (S. cerevisiae deletion strains, locus YKL160W, strain elf1, active compounds read low): 0.938
- normalized growth (S. cerevisiae deletion strains, locus YKL190W, strain CNB1, active compounds read low): 0.975
- normalized growth (S. cerevisiae deletion strains, locus YKR001C, strain vps1, active compounds read low): 0.766 (active)
- normalized growth (S. cerevisiae deletion strains, locus YKR026C, strain gcn3, active compounds read low): 0.988
- normalized growth (S. cerevisiae deletion strains, locus YKR091W, strain srl3, active compounds read low): 0.988
- normalized growth (S. cerevisiae deletion strains, locus YLL001W, strain dnm1, active compounds read low): 0.944
- normalized growth (S. cerevisiae deletion strains, locus YLL026W, active compounds read low): 0.993
- normalized growth (S. cerevisiae deletion strains, locus YLL041C, strain sdh2, active compounds read low): 0.99
- normalized growth (S. cerevisiae deletion strains, locus YLR027C, strain aat2, active compounds read low): 0.997
- normalized growth (S. cerevisiae deletion strains, locus YLR039C, strain RIC1, active compounds read low): 0.686
- normalized growth (S. cerevisiae deletion strains, locus YLR058C, strain SHM2, active compounds read low): 0.946
- normalized growth (S. cerevisiae deletion strains, locus YLR102C, strain apc9, active compounds read low): 0.966
- normalized growth (S. cerevisiae deletion strains, locus YLR113W, strain HOG1, active compounds read low): 0.938
- normalized growth (S. cerevisiae deletion strains, locus YLR221C, strain rsa3, active compounds read low): 0.955
- normalized growth (S. cerevisiae deletion strains, locus YLR258W, strain gsy2, active compounds read low): 0.984
- normalized growth (S. cerevisiae deletion strains, locus YLR262C, strain YPT6 (second series), active compounds read low): 0.768 (active)
- normalized growth (S. cerevisiae deletion strains, locus YLR262C, strain YPT6, active compounds read low): 0.669
- normalized growth (S. cerevisiae deletion strains, locus YLR268W, strain sec22, active compounds read low): 0.931
- normalized growth (S. cerevisiae deletion strains, locus YLR320W, strain mms22, active compounds read low): 0.895
- normalized growth (S. cerevisiae deletion strains, locus YLR330W, strain CHS5, active compounds read low): 0.923
- normalized growth (S. cerevisiae deletion strains, locus YLR342W, strain FKS1 (second series), active compounds read low): 0.864
- normalized growth (S. cerevisiae deletion strains, locus YLR342W, strain FKS1, active compounds read low): 0.972
- normalized growth (S. cerevisiae deletion strains, locus YLR357W, strain rsc2, active compounds read low): 1.01
- normalized growth (S. cerevisiae deletion strains, locus YLR370C, strain arc18, active compounds read low): 0.978
- normalized growth (S. cerevisiae deletion strains, locus YLR371W, strain rom2, active compounds read low): 0.86 (active)
- normalized growth (S. cerevisiae deletion strains, locus YLR384C, strain iki3, active compounds read low): 0.999
- normalized growth (S. cerevisiae deletion strains, locus YLR418C, strain cdc73, active compounds read low): 0.744 (active)
- normalized growth (S. cerevisiae deletion strains, locus YML016C, strain PPZ1, active compounds read low): 0.976
- normalized growth (S. cerevisiae deletion strains, locus YML032C, strain rad52, active compounds read low): 0.938
- normalized growth (S. cerevisiae deletion strains, locus YML120C, strain ndi1, active compounds read low): 0.988
- normalized growth (S. cerevisiae deletion strains, locus YML124C, strain tub3, active compounds read low): 0.981
- normalized growth (S. cerevisiae deletion strains, locus YMR058W, strain fet3, active compounds read low): 0.969
- normalized growth (S. cerevisiae deletion strains, locus YMR078C, strain ctf18, active compounds read low): 0.956
- normalized growth (S. cerevisiae deletion strains, locus YMR125W, strain sto1, active compounds read low): 0.997
- normalized growth (S. cerevisiae deletion strains, locus YMR129W, active compounds read low): 0.993
- normalized growth (S. cerevisiae deletion strains, locus YMR205C, strain PFK2, active compounds read low): 0.92
- normalized growth (S. cerevisiae deletion strains, locus YMR223W, strain ubp8, active compounds read low): 0.952
- normalized growth (S. cerevisiae deletion strains, locus YMR231W, strain pep5, active compounds read low): 0.968
- normalized growth (S. cerevisiae deletion strains, locus YMR307W, strain GAS1, active compounds read low): 0.688
- normalized growth (S. cerevisiae deletion strains, locus YNL067W, strain RPL9B, active compounds read low): 0.945
- normalized growth (S. cerevisiae deletion strains, locus YNL071W, strain lat1, active compounds read low): 0.851 (active)
- normalized growth (S. cerevisiae deletion strains, locus YNL128W, strain TEP1, active compounds read low): 0.98
- normalized growth (S. cerevisiae deletion strains, locus YNL153C, strain GIM3, active compounds read low): 0.978
- normalized growth (S. cerevisiae deletion strains, locus YNL183C, strain NPR1, active compounds read low): 0.91
- normalized growth (S. cerevisiae deletion strains, locus YNL209W, strain ssb2, active compounds read low): 0.998
- normalized growth (S. cerevisiae deletion strains, locus YNL233W, strain BNI4, active compounds read low): 0.935
- normalized growth (S. cerevisiae deletion strains, locus YNL248C, strain rpa49, active compounds read low): 0.987
- normalized growth (S. cerevisiae deletion strains, locus YNL250W, strain rad50, active compounds read low): 1.02
- normalized growth (S. cerevisiae deletion strains, locus YNL271C, strain bni1, active compounds read low): 0.964
- normalized growth (S. cerevisiae deletion strains, locus YNL298W, strain CLA4, active compounds read low): 0.949
- normalized growth (S. cerevisiae deletion strains, locus YNL307C, strain MCK1, active compounds read low): 0.699 (active)
- normalized growth (S. cerevisiae deletion strains, locus YNL322C, strain KRE1 (second series), active compounds read low): 0.971
- normalized growth (S. cerevisiae deletion strains, locus YNL322C, strain KRE1, active compounds read low): 0.952
- normalized growth (S. cerevisiae deletion strains, locus YNR049C, strain mso1, active compounds read low): 0.986
- normalized growth (S. cerevisiae deletion strains, locus YNR052C, strain pop2, active compounds read low): 0.973
- normalized growth (S. cerevisiae deletion strains, locus YOL012C, strain htz1): 1.38
- normalized growth (S. cerevisiae deletion strains, locus YOL147C, strain pex11, active compounds read low): 0.908 (active)
- normalized growth (S. cerevisiae deletion strains, locus YOR001W, strain rrp6, active compounds read low): 0.998
- normalized growth (S. cerevisiae deletion strains, locus YOR061W, strain CKA2, active compounds read low): 0.983
- normalized growth (S. cerevisiae deletion strains, locus YOR069W, strain VPS5, active compounds read low): 0.965
- normalized growth (S. cerevisiae deletion strains, locus YOR070C, strain gyp1, active compounds read low): 0.962
- normalized growth (S. cerevisiae deletion strains, locus YOR080W, strain dia2, active compounds read low): 0.999
- normalized growth (S. cerevisiae deletion strains, locus YOR083W, strain WHI5, active compounds read low): 0.946
- normalized growth (S. cerevisiae deletion strains, locus YOR106W, strain vam3, active compounds read low): 0.952
- normalized growth (S. cerevisiae deletion strains, locus YOR136W, strain idh2, active compounds read low): 0.972
- normalized growth (S. cerevisiae deletion strains, locus YOR144C, strain elg1, active compounds read low): 0.966
- normalized growth (S. cerevisiae deletion strains, locus YOR184W, strain ser1, active compounds read low): 0.831 (active)
- normalized growth (S. cerevisiae deletion strains, locus YOR231W, strain MKK1, active compounds read low): 0.953
- normalized growth (S. cerevisiae deletion strains, locus YOR265W, strain rbl2, active compounds read low): 0.974
- normalized growth (S. cerevisiae deletion strains, locus YOR270C, strain vph1, active compounds read low): 0.84
- normalized growth (S. cerevisiae deletion strains, locus YOR290C, strain snf2, active compounds read low): 0.929
- normalized growth (S. cerevisiae deletion strains, locus YOR316C, strain cot1, active compounds read low): 0.966
- normalized growth (S. cerevisiae deletion strains, locus YPL051W, strain arl3, active compounds read low): 0.885 (active)
- normalized growth (S. cerevisiae deletion strains, locus YPL078C, strain atp4, active compounds read low): 0.911
- normalized growth (S. cerevisiae deletion strains, locus YPL106C, strain sse1, active compounds read low): 1.02
- normalized growth (S. cerevisiae deletion strains, locus YPL240C, strain hsp82, active compounds read low): 0.978
- normalized growth (S. cerevisiae deletion strains, locus YPL256C, strain CLN2, active compounds read low): 0.969
- normalized growth (S. cerevisiae deletion strains, locus YPR119W, strain clb2, active compounds read low): 0.975
- normalized growth (S. cerevisiae deletion strains, locus YPR141C, strain kar3, active compounds read low): 0.983
- normalized growth (S. cerevisiae deletion strains, locus YPR163C, strain tif3, active compounds read low): 0.752 (active)
- normalized growth (S. cerevisiae deletion strains, locus YPR167C, strain met16, active compounds read low): 0.97
- normalized growth (S. cerevisiae deletion strains, strain wtn01, active compounds read low): 0.919
- normalized growth (S. cerevisiae strains, strain wild type, active compounds read low): 0.95
